In the supplement of paper PMC11001985:
A number with no mark means an inactive call.

Compound: C#CCNC(=O)CCSSCCC(=O)NCCc1ccc(C=O)c(C=O)c1
Assay: lysine labeling ratio R10:1 (500 µM / 50 µM probe), SILAC-ABPP in living cells; higher = lower intrinsic lysine reactivity toward the probe, active = 2 or less
Details: HeLa; probe concentrations 500 vs 50 µM
Procedure, shortened: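 Living SILAC light and heavy HeLa cells in PBS at room temperature were treated with an alkyne-tagged, disulfide-linked lysine probe at 50 µM or 500 µM, with forward and reverse label swaps. The mixed lysates were clicked to biotin-azide, digested with trypsin, captured on neutravidin, released with DTT, alkylated and run by LC-MS/MS on a TIMS-TOF Pro. R for each lysine is the filtered median high-probe/low-probe MS1 peptide ratio, taken again as the median over forward and reverse replicates. Any value above 20 is set to 20.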

Chain of UniProt P05362 (P05362 whole entry): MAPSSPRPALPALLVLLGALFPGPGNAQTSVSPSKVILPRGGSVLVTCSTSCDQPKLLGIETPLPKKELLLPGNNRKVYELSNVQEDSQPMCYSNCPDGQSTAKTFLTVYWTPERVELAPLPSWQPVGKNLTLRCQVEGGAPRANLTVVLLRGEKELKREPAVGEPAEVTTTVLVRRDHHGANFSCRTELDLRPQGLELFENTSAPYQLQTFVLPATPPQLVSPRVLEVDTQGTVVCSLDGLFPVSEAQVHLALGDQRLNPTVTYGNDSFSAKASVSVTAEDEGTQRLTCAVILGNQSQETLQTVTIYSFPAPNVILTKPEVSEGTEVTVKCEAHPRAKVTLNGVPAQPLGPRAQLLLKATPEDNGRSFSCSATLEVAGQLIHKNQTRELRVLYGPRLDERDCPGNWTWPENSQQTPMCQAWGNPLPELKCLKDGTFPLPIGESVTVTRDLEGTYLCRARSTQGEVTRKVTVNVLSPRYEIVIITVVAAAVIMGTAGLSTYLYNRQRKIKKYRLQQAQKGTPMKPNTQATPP
Chain of UniProt Q12797 (Q12797 whole entry): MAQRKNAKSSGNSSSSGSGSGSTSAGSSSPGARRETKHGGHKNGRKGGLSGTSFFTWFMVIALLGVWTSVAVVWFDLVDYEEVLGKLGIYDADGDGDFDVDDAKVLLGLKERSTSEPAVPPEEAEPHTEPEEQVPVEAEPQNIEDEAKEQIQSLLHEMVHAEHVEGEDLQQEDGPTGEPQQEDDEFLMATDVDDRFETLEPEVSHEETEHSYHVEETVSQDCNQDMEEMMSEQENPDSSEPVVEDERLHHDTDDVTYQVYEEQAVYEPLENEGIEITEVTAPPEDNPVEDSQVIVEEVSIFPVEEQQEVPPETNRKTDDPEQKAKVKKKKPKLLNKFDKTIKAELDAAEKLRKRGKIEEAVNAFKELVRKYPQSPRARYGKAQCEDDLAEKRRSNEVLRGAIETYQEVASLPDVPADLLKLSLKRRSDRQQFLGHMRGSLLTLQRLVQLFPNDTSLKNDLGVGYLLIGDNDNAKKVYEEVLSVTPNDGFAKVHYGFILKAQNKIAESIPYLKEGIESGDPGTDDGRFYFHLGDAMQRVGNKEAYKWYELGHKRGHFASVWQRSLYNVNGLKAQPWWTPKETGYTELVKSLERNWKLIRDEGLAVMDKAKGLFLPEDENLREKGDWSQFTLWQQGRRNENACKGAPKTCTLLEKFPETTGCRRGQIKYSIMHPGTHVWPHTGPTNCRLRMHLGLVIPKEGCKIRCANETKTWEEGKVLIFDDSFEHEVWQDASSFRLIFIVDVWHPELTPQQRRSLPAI
Chain of UniProt P10909 (P10909 whole entry): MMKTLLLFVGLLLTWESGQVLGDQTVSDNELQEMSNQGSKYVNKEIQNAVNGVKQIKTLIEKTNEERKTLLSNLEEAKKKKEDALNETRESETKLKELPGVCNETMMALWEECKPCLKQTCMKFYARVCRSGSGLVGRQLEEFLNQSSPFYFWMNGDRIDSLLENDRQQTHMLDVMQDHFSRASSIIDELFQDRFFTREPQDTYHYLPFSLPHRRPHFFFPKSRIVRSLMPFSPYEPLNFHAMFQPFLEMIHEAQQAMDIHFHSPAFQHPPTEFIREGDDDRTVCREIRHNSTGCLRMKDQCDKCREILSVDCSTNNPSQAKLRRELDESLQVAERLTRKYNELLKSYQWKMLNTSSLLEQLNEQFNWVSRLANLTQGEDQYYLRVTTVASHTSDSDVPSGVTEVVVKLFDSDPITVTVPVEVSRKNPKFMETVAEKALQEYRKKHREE
Chain of UniProt O95084 (O95084 whole entry): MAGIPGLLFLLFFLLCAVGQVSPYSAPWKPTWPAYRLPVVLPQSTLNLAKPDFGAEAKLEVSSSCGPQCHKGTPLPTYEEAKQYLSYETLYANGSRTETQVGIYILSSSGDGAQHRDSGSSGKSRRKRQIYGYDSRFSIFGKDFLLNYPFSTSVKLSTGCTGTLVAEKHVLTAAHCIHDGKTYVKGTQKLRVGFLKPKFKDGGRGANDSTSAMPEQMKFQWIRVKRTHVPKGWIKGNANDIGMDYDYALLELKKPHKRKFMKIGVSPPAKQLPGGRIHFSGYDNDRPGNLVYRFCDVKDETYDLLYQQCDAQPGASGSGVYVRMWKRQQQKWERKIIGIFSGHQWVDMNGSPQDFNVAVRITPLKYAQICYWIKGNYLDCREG
Chain of UniProt P11142 (P11142 whole entry, looked up): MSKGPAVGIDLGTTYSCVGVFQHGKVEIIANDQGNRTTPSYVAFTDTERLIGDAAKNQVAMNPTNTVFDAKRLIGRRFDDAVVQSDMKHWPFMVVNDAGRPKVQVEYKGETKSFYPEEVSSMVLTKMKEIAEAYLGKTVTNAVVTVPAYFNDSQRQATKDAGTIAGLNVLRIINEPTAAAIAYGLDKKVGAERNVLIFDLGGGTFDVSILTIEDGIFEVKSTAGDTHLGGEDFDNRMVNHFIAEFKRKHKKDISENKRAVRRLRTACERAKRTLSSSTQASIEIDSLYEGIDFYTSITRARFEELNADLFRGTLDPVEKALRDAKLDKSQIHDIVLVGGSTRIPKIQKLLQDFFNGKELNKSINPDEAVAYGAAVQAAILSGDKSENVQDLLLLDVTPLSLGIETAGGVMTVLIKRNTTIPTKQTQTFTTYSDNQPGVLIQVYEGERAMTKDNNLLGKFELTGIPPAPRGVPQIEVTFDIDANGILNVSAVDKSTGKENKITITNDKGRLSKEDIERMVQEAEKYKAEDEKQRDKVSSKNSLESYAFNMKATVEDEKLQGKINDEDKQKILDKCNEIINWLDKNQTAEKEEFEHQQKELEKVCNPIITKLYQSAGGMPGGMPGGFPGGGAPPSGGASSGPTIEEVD
Chain of UniProt P08195 (P08195 whole entry): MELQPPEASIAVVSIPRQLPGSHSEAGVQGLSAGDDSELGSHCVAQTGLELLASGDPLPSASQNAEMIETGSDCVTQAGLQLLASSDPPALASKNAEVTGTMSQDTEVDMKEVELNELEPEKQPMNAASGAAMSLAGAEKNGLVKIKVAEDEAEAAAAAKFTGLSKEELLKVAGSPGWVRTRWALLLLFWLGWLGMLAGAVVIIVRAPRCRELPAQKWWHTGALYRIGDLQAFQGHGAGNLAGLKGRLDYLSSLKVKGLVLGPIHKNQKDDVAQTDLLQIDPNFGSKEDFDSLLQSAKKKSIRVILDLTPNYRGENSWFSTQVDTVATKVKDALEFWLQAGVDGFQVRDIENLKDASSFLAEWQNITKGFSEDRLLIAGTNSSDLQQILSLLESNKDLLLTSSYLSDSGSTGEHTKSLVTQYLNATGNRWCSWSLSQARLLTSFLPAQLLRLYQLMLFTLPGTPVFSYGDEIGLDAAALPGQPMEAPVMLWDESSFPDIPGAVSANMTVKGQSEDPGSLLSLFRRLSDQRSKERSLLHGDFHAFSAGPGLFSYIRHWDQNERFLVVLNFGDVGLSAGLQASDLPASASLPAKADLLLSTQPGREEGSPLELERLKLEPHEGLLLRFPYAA
Chain of UniProt P26006 (P26006 whole entry): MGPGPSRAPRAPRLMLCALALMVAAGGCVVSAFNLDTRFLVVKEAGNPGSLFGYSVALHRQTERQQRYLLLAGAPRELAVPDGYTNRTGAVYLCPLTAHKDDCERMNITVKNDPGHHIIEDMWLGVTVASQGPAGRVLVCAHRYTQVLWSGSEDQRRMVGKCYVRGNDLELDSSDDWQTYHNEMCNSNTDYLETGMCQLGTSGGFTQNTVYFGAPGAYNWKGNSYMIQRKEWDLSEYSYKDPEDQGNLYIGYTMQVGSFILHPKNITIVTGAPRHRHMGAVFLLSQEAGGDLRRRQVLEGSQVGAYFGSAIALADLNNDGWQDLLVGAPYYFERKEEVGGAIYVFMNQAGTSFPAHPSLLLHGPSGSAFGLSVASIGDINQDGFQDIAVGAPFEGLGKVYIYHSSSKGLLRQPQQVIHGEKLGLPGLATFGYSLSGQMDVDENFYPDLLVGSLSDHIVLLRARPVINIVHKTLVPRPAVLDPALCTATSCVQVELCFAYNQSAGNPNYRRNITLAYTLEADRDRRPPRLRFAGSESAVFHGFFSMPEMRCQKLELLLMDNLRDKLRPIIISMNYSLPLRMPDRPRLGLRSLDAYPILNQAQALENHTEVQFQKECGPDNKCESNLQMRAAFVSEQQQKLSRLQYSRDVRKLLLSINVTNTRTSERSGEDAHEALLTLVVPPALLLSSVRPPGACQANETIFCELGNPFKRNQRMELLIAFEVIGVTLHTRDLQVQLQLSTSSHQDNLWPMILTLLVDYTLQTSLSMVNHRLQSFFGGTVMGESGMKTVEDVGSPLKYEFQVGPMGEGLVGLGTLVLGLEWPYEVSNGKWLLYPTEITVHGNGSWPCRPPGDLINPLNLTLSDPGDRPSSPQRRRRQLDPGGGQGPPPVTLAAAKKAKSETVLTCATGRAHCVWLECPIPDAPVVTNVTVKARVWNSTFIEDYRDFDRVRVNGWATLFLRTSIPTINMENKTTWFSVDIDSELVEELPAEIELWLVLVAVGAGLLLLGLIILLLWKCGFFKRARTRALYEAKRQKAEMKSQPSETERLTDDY
Chain of UniProt P25705 (P25705 whole entry): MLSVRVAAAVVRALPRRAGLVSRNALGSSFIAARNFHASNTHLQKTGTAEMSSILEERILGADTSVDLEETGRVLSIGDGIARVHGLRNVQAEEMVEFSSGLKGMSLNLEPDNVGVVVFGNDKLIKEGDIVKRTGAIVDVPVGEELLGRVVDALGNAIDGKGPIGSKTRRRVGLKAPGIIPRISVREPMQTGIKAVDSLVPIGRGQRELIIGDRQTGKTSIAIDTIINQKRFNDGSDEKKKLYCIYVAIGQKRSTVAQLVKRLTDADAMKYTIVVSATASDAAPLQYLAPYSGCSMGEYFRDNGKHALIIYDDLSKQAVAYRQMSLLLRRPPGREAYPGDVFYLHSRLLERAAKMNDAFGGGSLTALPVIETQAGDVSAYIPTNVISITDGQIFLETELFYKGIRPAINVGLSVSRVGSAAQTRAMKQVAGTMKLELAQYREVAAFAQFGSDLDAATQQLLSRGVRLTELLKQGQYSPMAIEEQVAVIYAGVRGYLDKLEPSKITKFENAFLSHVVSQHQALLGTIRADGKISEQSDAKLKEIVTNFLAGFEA

| Target | lysine labeling ratio R10:1 |
| --- | --- |
| CSE1L (lysine site: K17) (UniProt P55060) | 1.76 (active) |
| ITGA3 (lysine site: K620) (UniProt P26006) | 1.8 (active) |
| SLC3A2 (lysine site: K245) (UniProt P08195) | 5.72 |
| UniProt O95084 (lysine site: K189) | 2.74 |
| HNRNPM (lysine site: K48) (UniProt P52272) | 4.62 |
| MCAM (lysine site: K398) (UniProt P43121) | 5.61 |
| ICAM1 (lysine site: K359) (UniProt P05362) | 3.71 |
| PTPRF (lysine site: K994) (UniProt P10586) | 4.54 |
| IQGAP1 (lysine site: K274) (UniProt P46940) | 3.87 |
| ARHGAP17 (lysine site: K9) (UniProt Q68EM7) | 1.92 (active) |
| UniProt Q15149 (lysine site: K2846) | 3.06 |
| UniProt P25705 (lysine site: K175) | 2.16 |
| HSPA8 (lysine site: K251) (UniProt P11142) | 1.57 (active) |
| H2AFX (lysine site: K37) (UniProt P16104) | 2.89 |
| CLU (lysine site: K322) (UniProt P10909) | 1.38 (active) |
| LAMC1 (lysine site: K1041) (UniProt P11047) | 2.18 |
| ASPH (lysine site: K110) (UniProt Q12797) | 4.5 |
